Publication PMC5540273 (PLoS ONE, 2017)

Tests used:
Conditions in all cases: concentration: 1 μM, replicates: in singlicate; n = 1
[1] = tested on: T1, PRKR
T1 construct: gene EIF2AK2

[2] = tested on: PRKX
[3] = tested on: PRP4
[4] = tested on: T2, PYK2
T2 construct: gene PTK2B

[5] = tested on: QSK
[6] = tested on: RAF1
[7] = tested on: RET
[8] = tested on: RIOK1
[9] = tested on: RIOK2
[10] = tested on: RIOK3
[11] = tested on: RIPK1
[12] = tested on: RIPK2
[13] = tested on: RIPK4
[14] = tested on: RIPK5
[15] = tested on: ROCK1
[16] = tested on: ROCK2
[17] = tested on: ROS1
[18] = tested on: RPS6KA4(Kin.Dom.1-N-terminal)
[19] = tested on: RPS6KA4(Kin.Dom.2-C-terminal)
[20] = tested on: RPS6KA5(Kin.Dom.1-N-terminal)
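Note: KINOMEscan kinase panel screen.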

| Compound | %Inh [1] [%] | %Inh [2] [%] | %Inh [3] [%] | %Inh [4] [%] | %Inh [5] [%] | %Inh [6] [%] | %Inh [7] [%] | %Inh [8] [%] | %Inh [9] [%] | %Inh [10] [%] | %Inh [11] [%] | %Inh [12] [%] | %Inh [13] [%] | %Inh [14] [%] | %Inh [15] [%] | %Inh [16] [%] | %Inh [17] [%] | %Inh [18] [%] | %Inh [19] [%] | %Inh [20] [%] |
| --- | --- | --- | --- | --- | --- | --- | --- | --- | --- | --- | --- | --- | --- | --- | --- | --- | --- | --- | --- | --- |
| OCCOCCn1ccc2ncnc(Nc3ccc(Oc4cccc(Cl)c4)c(Cl)c3)c21 | 0 | 3 | 9 | 0 | 0 | 5 | 0 | 0 | 0 | 0 | 0 | 48 | 0 | 0 | 0 | 0 | 0 | 17 | 0 | 0 |
| Clc1ccc(-c2cc(-c3c[nH]nc3-c3ccccn3)ccn2)cc1 [GW681251] | 11 | 12 | 9 | 0 | 0 | 4 | 27 | 19 | 2 | 0 | 0 | 37 | 0 | 0 | 0 | 12 | 0 | 2 | 0 | 6 |
| COc1ccc(Nc2nccc(N3CCC(NC(=O)Nc4ccc5c(c4)OCO5)C3)n2)cc1 (centres unmarked) [GSK1379745] | 0 | 19 | 23 | 27 | 8 | 22 | 9 | 28 | 5 | 35 | 0 | 0 | 0 | 0 | 12 | 9 | 34 | 13 | 0 | 0 |
| Nc1nc(-c2cccnc2)c(-c2ccnc3ccccc23)s1 [GW684083] | 0 | 31 | 19 | 16 | 5 | 11 | 0 | 30 | 38 | 0 | 0 | 10 | 0 | 2 | 44 | 32 | 25 | 0 | 0 | 26 |
| Fc1cccc(COc2ccc(Nc3ncnc4nn5ccccc5c34)cc2Cl)c1 [GW689066] | 0 | 2 | 0 | 0 | 0 | 4 | 0 | 20 | 0 | 0 | 0 | 0 | 0 | 0 | 40 | 33 | 1 | 17 | 0 | 0 |
| COc1ccc(NC(=O)c2ccc(-c3cc(-c4nnc(C)o4)ccc3C)cc2)cc1 [GW595885] | 0 | 5 | 18 | 0 | 21 | 6 | 28 | 12 | 0 | 0 | 0 | 0 | 9 | 0 | 10 | 13 | 0 | 0 | 0 | 12 |
| Fc1ccc(-c2ncn(CCCNCc3ccccc3)c2-c2ccncc2)cc1 | 0 | 0 | 17 | 1 | 1 | 0 | 18 | 0 | 11 | 28 | 9 | 0 | 29 | 26 | 27 | 32 | 0 | 0 | 32 | 0 |
| Cl.Fc1ccccc1COc1ccc(Nc2ncnc3ccc(-c4nnc(C(F)(F)F)o4)cc23)cc1Cl [GW424170] | 0 | 0 | 16 | 14 | 0 | 7 | 0 | 22 | 0 | 18 | 9 | 28 | 0 | 0 | 10 | 4 | 11 | 10 | 0 | 6 |
| O=C(NCCCN1CCCC1=O)c1cnc(NCc2cc(Cl)ccc2Cl)nc1NC1CCNCC1 | 0 | 0 | 2 | 0 | 0 | 0 | 8 | 0 | 0 | 8 | 0 | 0 | 0 | 0 | 0 | 0 | 0 | 15 | 0 | 0 |
| CNc1nccc(-c2c(-c3ccc(F)cc3)ncn2CCCN2CCOCC2)n1 [SB-222516] | 0 | 0 | 0 | 4 | 19 | 0 | 7 | 25 | 0 | 24 | 9 | 0 | 33 | 0 | 4 | 0 | 3 | 27 | 1 | 8 |
